Assay in all cases: NCI-60 one-dose screen, 48 h (100 = growth as untreated, 0 = no growth, -100 = all killed)
In one test the test system is HT29 colon. As to conditions: 10 µM unless noted.
For a further test, the system named is SNB-75 CNS. The note with it: 10 µM unless noted.
The test system of the next test is SNB-19 CNS. The note with it: 10 µM unless noted.
In another test the test system is U251 CNS. As to conditions: 10 µM unless noted.
The test system of another test is PC-3 prostate. As to conditions: 10 µM unless noted.
In a further test the test system is SK-MEL-5 melanoma. The note with it: 10 µM unless noted.
The test system of the next test is UACC-62 melanoma. The note with it: 10 µM unless noted.
A further test concerns LOX IMVI melanoma. As to conditions: 10 µM unless noted.
Another test concerns SK-MEL-28 melanoma. As to conditions: 10 µM.
The next test concerns SK-MEL-2 melanoma. The note with it: 10 µM unless noted.
For the next test, the system named is SN12C renal. The note with it: 10 µM unless noted.
A further test relates to UO-31 renal. As to conditions: 10 µM unless noted.
For the next test, the system named is TK-10 renal. The note with it: 10 µM unless noted.
A further test relates to ACHN renal. As to conditions: 10 µM unless noted.
The next test relates to CAKI-1 renal. As to conditions: 10 µM unless noted.
Another test has as its system A498 renal. As to conditions: 10 µM unless noted.
Another test relates to CCRF-CEM leukemia. The note with it: 10 µM unless noted.
The subject of the next test is MOLT-4 leukemia. As to conditions: 10 µM unless noted.
Another test has as its system EKVX NSCLC. The note with it: 10 µM unless noted.
For the next test, the system named is SR leukemia. The note with it: 10 µM unless noted.

The values that follow come from PubChem BioAssay (NCI).

Each structure is given as a SMILES string. About 83,000 compounds went through this panel and 20% of them were active in at least one assay; those are over-represented in the sample as a whole.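 Plates (96-well) were seeded with cells, treated with compound at one concentration, and incubated for 48 hours before percent growth was determined.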 A number with no mark means an inactive call. Activity calls are given as the source filed them. Rule for the calls: active = growth percent below 10; inactive = the rest.

For the compound `Nc1n[nH]c2ccc([C@@H]3Nc4ccc5[nH]ncc5c4[C@H]4[C@H]5CCC(C5)[C@H]43)cc12`, the growth in the test with HT29 colon is 2.25% (active); with SNB-75 CNS, 11.4%; with SNB-19 CNS it was 33.4%; with U251 CNS, 20.1%; with PC-3 prostate, 25.6%; in the test with SK-MEL-5 melanoma, 16.9%. Further, the growth in the test with UACC-62 melanoma is 40.5%; with LOX IMVI melanoma it was 14.7%; in the test on SK-MEL-28 melanoma, 57.7%; in the test on SK-MEL-2 melanoma, 29.5%; in the test with SN12C renal, 24.6%; in the test with UO-31 renal, 46.3%. The growth was 60.8% in the test with TK-10 renal; 27.7% in the test with ACHN renal; 16.4% with CAKI-1 renal; -20.5% (active) with A498 renal; 17% in the test on CCRF-CEM leukemia; 18% in the test on MOLT-4 leukemia.

With `COc1cc(C(C)n2cc(-c3ccccc3)nn2)ccc1OC1CCCCC1` (stereo not given), the growth with HT29 colon is 82.3%; in the test on SNB-75 CNS, 68.1%; in the test with SNB-19 CNS it was 68.7%; with U251 CNS, 81%; in the test on PC-3 prostate, 69.6%; in the test on SK-MEL-5 melanoma, 29.9%. In addition, the growth in the test on UACC-62 melanoma was 55.7%; in the test with LOX IMVI melanoma it was 63.1%; in the test on SK-MEL-28 melanoma, 95.1%; with SK-MEL-2 melanoma it was 92.8%; in the test with SN12C renal it was 67.7%; in the test with UO-31 renal, 56.9%. Moreover, the growth was 75.3% in the test on TK-10 renal; 51.1% in the test on ACHN renal; 48.7% with CAKI-1 renal; 49.3% in the test with A498 renal; 55.3% in the test on CCRF-CEM leukemia; 50.1% in the test with MOLT-4 leukemia.

As to `COc1ccc(-c2nc(-c3ccccc3)c(-c3ccccc3)[nH]2)cc1OC1CCCCC1`, the growth is 99.1% with HT29 colon; 78.7% in the test on SNB-75 CNS; 85.8% with SNB-19 CNS; 90.3% in the test on U251 CNS; 64.8% in the test on PC-3 prostate; 93.6% in the test on SK-MEL-5 melanoma. Moreover, the growth in the test with UACC-62 melanoma was 76.7%; in the test with LOX IMVI melanoma, 83.4%; with SK-MEL-28 melanoma, 96.4%; with SK-MEL-2 melanoma, 95.1%; in the test with SN12C renal it was 81.6%; in the test with UO-31 renal, 59.3%. For the same compound, the growth was 115% in the test with TK-10 renal; 68.9% in the test with ACHN renal; 71.7% in the test on CAKI-1 renal; 68.2% in the test on A498 renal; 91.6% with CCRF-CEM leukemia; 79.4% in the test on MOLT-4 leukemia.

Turning to `CC[C@]1(O)C[C@@H]2CN(CCc3c([nH]c4ccccc34)[C@@](C(=O)OC)(c3cc4c(cc3OC)N(C)[C@H]3[C@@](O)(C(=O)OC)[C@H](OC(C)=O)[C@]5(CC)C=CCN6CC[C@]43[C@@H]65)C2)C1`, the growth with HT29 colon is 8.06% (active); in the test on SNB-75 CNS, 3.82% (active); in the test on SNB-19 CNS, 29.8%; in the test with U251 CNS, 16.6%; in the test with PC-3 prostate, 20%; in the test with SK-MEL-5 melanoma, -54.6% (active). Moreover, the growth with UACC-62 melanoma was 34.4%; with LOX IMVI melanoma it was 15.3%; in the test with SK-MEL-28 melanoma, 66%; with SK-MEL-2 melanoma it was 39.8%; with EKVX NSCLC, 38.8%; with SN12C renal it was 27%. Besides, the growth in the test with ACHN renal is 30.1%; with CAKI-1 renal, 4.83% (active); in the test with A498 renal it was -12.5% (active); in the test on CCRF-CEM leukemia it was 13.8%; in the test with MOLT-4 leukemia, 26.5%.

Consider `COc1ccc(-c2nc(-c3ccccn3)c(-c3ccccn3)n2CC(C)C)cc1OC1CCCC1`, for which the growth with HT29 colon was 12.2%; with SNB-75 CNS, 20.5%; in the test on SNB-19 CNS it was 24.2%; with U251 CNS, 11.1%; in the test with PC-3 prostate, 12.6%; in the test on SK-MEL-5 melanoma, 15.5%. The growth in the test with UACC-62 melanoma was 9.71% (active); in the test on LOX IMVI melanoma, 20.8%; in the test on SK-MEL-28 melanoma, 35.9%; in the test with SK-MEL-2 melanoma, -4.88% (active); in the test on SN12C renal, 8.15% (active); with UO-31 renal it was -13.8% (active). The growth in the test with TK-10 renal was 28.5%; in the test with ACHN renal, 16.8%; with CAKI-1 renal it was 10.5%; in the test with A498 renal, -14.3% (active); with CCRF-CEM leukemia, 1.08% (active); in the test with MOLT-4 leukemia, -31.7% (active).

As for `CCOc1cc(Cl)c(C(C)NC(=O)c2cccc(OC)c2)cc1OCC` (stereo not given), the growth was -39.4% (active) with HT29 colon; 7.33% (active) with SNB-75 CNS; 84.2% in the test with SNB-19 CNS; 22.5% in the test with U251 CNS; 6.15% (active) in the test with PC-3 prostate; -96.8% (active) with SK-MEL-5 melanoma. Besides, the growth is -76% (active) in the test with UACC-62 melanoma; -68.9% (active) with LOX IMVI melanoma; -44.6% (active) in the test on SK-MEL-28 melanoma; 34.9% in the test with SK-MEL-2 melanoma; -23.3% (active) with SN12C renal; -92.5% (active) in the test on UO-31 renal. Moreover, the growth in the test with TK-10 renal was -62.4% (active); in the test on ACHN renal it was -73.3% (active); in the test on CAKI-1 renal it was -39.1% (active); in the test on A498 renal it was 26.2%; in the test with CCRF-CEM leukemia it was -24.5% (active); with MOLT-4 leukemia, -10.2% (active). The growth with SR leukemia is -19.1% (active).

For the compound `CCC1=C[C@@H]2CN(C1)Cc1c([nH]c3ccccc13)[C@@](C(=O)OC)(c1cc3c(cc1OC)N(C)[C@H]1[C@@](O)(C(=O)OC)[C@H](OC(C)=O)[C@]4(CC)[C@@H]5C[C@@H]5CN5CC[C@]31[C@@H]54)C2`, the growth in the test with HT29 colon was -23.3% (active); with SNB-75 CNS, 3.05% (active); with SNB-19 CNS it was 55.7%; in the test on U251 CNS, 7.9% (active); in the test with PC-3 prostate it was 22.5%; in the test on SK-MEL-5 melanoma, -79.9% (active). Moreover, the growth is 12.6% in the test on UACC-62 melanoma; 3.68% (active) in the test on LOX IMVI melanoma; 14.4% with SK-MEL-28 melanoma; 10.4% in the test with SK-MEL-2 melanoma; 19.3% in the test on SN12C renal; 3.11% (active) with UO-31 renal. Moreover, the growth in the test with TK-10 renal was 24.2%; with ACHN renal, 19.6%; in the test with CAKI-1 renal it was 24.9%; with A498 renal it was -24.5% (active); with CCRF-CEM leukemia, 1.97% (active); in the test with MOLT-4 leukemia, -3.35% (active). Further, the growth in the test with SR leukemia was -19.3% (active).

Consider `COC(=O)c1c2c(c(C)[n+]([O-])c1C)C(=O)C(NCc1ccc(F)c(F)c1)=CC2=O`, for which the growth is 11.6% with HT29 colon; 83.6% in the test with SNB-75 CNS; 8.33% (active) in the test with SNB-19 CNS; 2.99% (active) with U251 CNS; 15.6% in the test with PC-3 prostate; -97% (active) in the test with SK-MEL-5 melanoma. In addition, the growth with UACC-62 melanoma is -15.7% (active); in the test with LOX IMVI melanoma, 5.3% (active); with SK-MEL-28 melanoma, 50.2%; with SK-MEL-2 melanoma, 43.1%; in the test on EKVX NSCLC, 13%; in the test on SN12C renal it was 1.1% (active). Also, the growth with TK-10 renal is 85.5%; with ACHN renal it was 22.1%; with CAKI-1 renal it was 43%; with CCRF-CEM leukemia it was 21.5%; in the test with MOLT-4 leukemia, 8.41% (active); in the test with SR leukemia, 20.4%.
